Laboratory results as given in PubChem BioAssay AID1159580 (chemical genetic matrix, 2015).
The whole screen tested about 5,500 compounds, of which about 2,000 (36%) were called active. Roughly 18% stayed inconclusive and do not appear here. Cut-off read from the data, not from the text of the source: active = normalized growth mostly below about 0.91 (no sharp cut-off); inconclusive = no clear call, values can overlap the other calls; inactive = mostly above about 0.92. This is one part of the list.

Test: chemical genetic growth profiling, strain panel (AID 1159580);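 note: tested at 20 µM; growth read once vehicle control cultures reached saturation at 30 °C; 1 = growth at the plate median or of vehicle wells; lower values mean less growth of the strain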
Conditions: growth OD

Measured: normalized growth

CCC(C)C(=O)O[C@H]1[C@H](O)C2C(CN3CC(C)CCC3[C@@]2(C)O)C2C[C@]34O[C@]5(O)C(OC(=O)C(C)(O)CC)CC[C@@]3(C)C5C(OC(C)=O)[C@@H](OC(C)=O)C4[C@@]21O (stereo partly specified)
inactive: S. cerevisiae deletion strains, locus YKL009W, strain mrt4, active compounds read low 1.01 | S. cerevisiae deletion strains, locus YKL068W, active compounds read low 1.01 | S. cerevisiae deletion strains, locus YKL085W, strain MDH1 (second series), active compounds read low 1.03 | S. cerevisiae deletion strains, locus YKL085W, strain MDH1, active compounds read low 1.03 | S. cerevisiae deletion strains, locus YKL160W, strain elf1, active compounds read low 1.04 | S. cerevisiae deletion strains, locus YKL190W, strain CNB1, active compounds read low 1 | S. cerevisiae deletion strains, locus YKR001C, strain vps1, active compounds read low 0.983 | S. cerevisiae deletion strains, locus YKR026C, strain gcn3, active compounds read low 1.01 | S. cerevisiae deletion strains, locus YKR091W, strain srl3, active compounds read low 1.02 | S. cerevisiae deletion strains, locus YLL001W, strain dnm1, active compounds read low 1.02 | S. cerevisiae deletion strains, locus YLL026W, active compounds read low 1.01 | S. cerevisiae deletion strains, locus YLL041C, strain sdh2, active compounds read low 1.04 | S. cerevisiae deletion strains, locus YLR027C, strain aat2, active compounds read low 1.02 | S. cerevisiae deletion strains, locus YLR039C, strain RIC1, active compounds read low 1.02 | S. cerevisiae deletion strains, locus YLR058C, strain SHM2, active compounds read low 1.01 | S. cerevisiae deletion strains, locus YLR102C, strain apc9, active compounds read low 0.995 | S. cerevisiae deletion strains, locus YLR113W, strain HOG1, active compounds read low 0.983 | S. cerevisiae deletion strains, locus YLR221C, strain rsa3, active compounds read low 1.01 | S. cerevisiae deletion strains, locus YLR258W, strain gsy2, active compounds read low 1.01 | S. cerevisiae deletion strains, locus YLR262C, strain YPT6 (second series), active compounds read low 1.02 | S. cerevisiae deletion strains, locus YLR262C, strain YPT6, active compounds read low 1.05 | S. cerevisiae deletion strains, locus YLR268W, strain sec22, active compounds read low 0.984 | S. cerevisiae deletion strains, locus YLR320W, strain mms22, active compounds read low 1.02 | S. cerevisiae deletion strains, locus YLR330W, strain CHS5, active compounds read low 1.01 | S. cerevisiae deletion strains, locus YLR342W, strain FKS1 (second series), active compounds read low 1 | S. cerevisiae deletion strains, locus YLR342W, strain FKS1, active compounds read low 1.01 | S. cerevisiae deletion strains, locus YLR357W, strain rsc2, active compounds read low 1.01 | S. cerevisiae deletion strains, locus YLR370C, strain arc18, active compounds read low 1.03 | S. cerevisiae deletion strains, locus YLR371W, strain rom2, active compounds read low 0.984 | S. cerevisiae deletion strains, locus YLR384C, strain iki3, active compounds read low 1.02 | S. cerevisiae deletion strains, locus YLR418C, strain cdc73, active compounds read low 0.994 | S. cerevisiae deletion strains, locus YML016C, strain PPZ1, active compounds read low 1.01 | S. cerevisiae deletion strains, locus YML032C, strain rad52, active compounds read low 0.989 | S. cerevisiae deletion strains, locus YML120C, strain ndi1, active compounds read low 1.01 | S. cerevisiae deletion strains, locus YML124C, strain tub3, active compounds read low 0.981 | S. cerevisiae deletion strains, locus YMR058W, strain fet3, active compounds read low 1.02 | S. cerevisiae deletion strains, locus YMR078C, strain ctf18, active compounds read low 0.986 | S. cerevisiae deletion strains, locus YMR125W, strain sto1, active compounds read low 1.02 | S. cerevisiae deletion strains, locus YMR129W, active compounds read low 1.02 | S. cerevisiae deletion strains, locus YMR205C, strain PFK2, active compounds read low 1.03 | S. cerevisiae deletion strains, locus YMR223W, strain ubp8, active compounds read low 0.985 | S. cerevisiae deletion strains, locus YMR231W, strain pep5, active compounds read low 1.02 | S. cerevisiae deletion strains, locus YMR263W, strain SAP30, active compounds read low 1 | S. cerevisiae deletion strains, locus YMR307W, strain GAS1, active compounds read low 1.02 | S. cerevisiae deletion strains, locus YNL067W, strain RPL9B, active compounds read low 1.02 | S. cerevisiae deletion strains, locus YNL071W, strain lat1, active compounds read low 1.03 | S. cerevisiae deletion strains, locus YNL128W, strain TEP1, active compounds read low 1.01 | S. cerevisiae deletion strains, locus YNL153C, strain GIM3, active compounds read low 1.01 | S. cerevisiae deletion strains, locus YNL183C, strain NPR1, active compounds read low 0.99 | S. cerevisiae deletion strains, locus YNL209W, strain ssb2, active compounds read low 1.02 | S. cerevisiae deletion strains, locus YNL233W, strain BNI4, active compounds read low 1.01 | S. cerevisiae deletion strains, locus YNL248C, strain rpa49, active compounds read low 1.08 | S. cerevisiae deletion strains, locus YNL250W, strain rad50, active compounds read low 0.984 | S. cerevisiae deletion strains, locus YNL271C, strain bni1, active compounds read low 0.982 | S. cerevisiae deletion strains, locus YNL298W, strain CLA4, active compounds read low 0.991 | S. cerevisiae deletion strains, locus YNL307C, strain MCK1, active compounds read low 0.994 | S. cerevisiae deletion strains, locus YNL322C, strain KRE1 (second series), active compounds read low 1.02 | S. cerevisiae deletion strains, locus YNL322C, strain KRE1, active compounds read low 1.01 | S. cerevisiae deletion strains, locus YNR049C, strain mso1, active compounds read low 1 | S. cerevisiae deletion strains, locus YNR052C, strain pop2, active compounds read low 1 | S. cerevisiae deletion strains, locus YOL006C, strain TOP1, active compounds read low 1.01 | S. cerevisiae deletion strains, locus YOL012C, strain htz1 0.797 | S. cerevisiae deletion strains, locus YOL147C, strain pex11, active compounds read low 0.994 | S. cerevisiae deletion strains, locus YOR001W, strain rrp6, active compounds read low 0.998 | S. cerevisiae deletion strains, locus YOR061W, strain CKA2, active compounds read low 1.01 | S. cerevisiae deletion strains, locus YOR069W, strain VPS5, active compounds read low 1.01 | S. cerevisiae deletion strains, locus YOR070C, strain gyp1, active compounds read low 1.03 | S. cerevisiae deletion strains, locus YOR080W, strain dia2, active compounds read low 1.04 | S. cerevisiae deletion strains, locus YOR083W, strain WHI5, active compounds read low 1.04 | S. cerevisiae deletion strains, locus YOR106W, strain vam3, active compounds read low 1.06 | S. cerevisiae deletion strains, locus YOR136W, strain idh2, active compounds read low 0.984 | S. cerevisiae deletion strains, locus YOR144C, strain elg1, active compounds read low 0.996 | S. cerevisiae deletion strains, locus YOR184W, strain ser1, active compounds read low 0.982 | S. cerevisiae deletion strains, locus YOR231W, strain MKK1, active compounds read low 0.992 | S. cerevisiae deletion strains, locus YOR265W, strain rbl2, active compounds read low 0.998 | S. cerevisiae deletion strains, locus YOR270C, strain vph1, active compounds read low 1.11 | S. cerevisiae deletion strains, locus YOR290C, strain snf2, active compounds read low 1.06 | S. cerevisiae deletion strains, locus YOR316C, strain cot1, active compounds read low 0.99 | S. cerevisiae deletion strains, locus YPL051W, strain arl3, active compounds read low 1.01 | S. cerevisiae deletion strains, locus YPL055C, strain LGE1, active compounds read low 1.02 | S. cerevisiae deletion strains, locus YPL078C, strain atp4, active compounds read low 1.05 | S. cerevisiae deletion strains, locus YPL106C, strain sse1, active compounds read low 0.995 | S. cerevisiae deletion strains, locus YPL240C, strain hsp82, active compounds read low 1.01 | S. cerevisiae deletion strains, locus YPL241C, strain CIN2, active compounds read low 0.988 | S. cerevisiae deletion strains, locus YPL256C, strain CLN2, active compounds read low 1.04 | S. cerevisiae deletion strains, locus YPR119W, strain clb2, active compounds read low 0.984 | S. cerevisiae deletion strains, locus YPR141C, strain kar3, active compounds read low 0.987 | S. cerevisiae deletion strains, locus YPR163C, strain tif3, active compounds read low 0.99 | S. cerevisiae deletion strains, locus YPR167C, strain met16, active compounds read low 0.974 | S. cerevisiae deletion strains, strain wtn01, active compounds read low 0.991 | S. cerevisiae strains, strain wild type, active compounds read low 1
